Test results: ChEMBL document CHEMBL3988442, “University of Dundee, Small-Polar-MMV Screening Library” (2021)
For some of these results: Measured potencies and affinities stand elsewhere.

How the values were obtained:
Set-up in all cases: scale not given: direction of the effect not stated beside the values
[1] = molecular target: Protein translocase subunit SecA (Escherichia coli (strain K12)) (UniProt P10408); assay: Assay to Identify E. coli SecA ATPase Inhibitors; assay type: functional; settings: 30 µM
Protein translocase subunit SecA (Escherichia coli (strain K12)), sequence (P10408 whole entry): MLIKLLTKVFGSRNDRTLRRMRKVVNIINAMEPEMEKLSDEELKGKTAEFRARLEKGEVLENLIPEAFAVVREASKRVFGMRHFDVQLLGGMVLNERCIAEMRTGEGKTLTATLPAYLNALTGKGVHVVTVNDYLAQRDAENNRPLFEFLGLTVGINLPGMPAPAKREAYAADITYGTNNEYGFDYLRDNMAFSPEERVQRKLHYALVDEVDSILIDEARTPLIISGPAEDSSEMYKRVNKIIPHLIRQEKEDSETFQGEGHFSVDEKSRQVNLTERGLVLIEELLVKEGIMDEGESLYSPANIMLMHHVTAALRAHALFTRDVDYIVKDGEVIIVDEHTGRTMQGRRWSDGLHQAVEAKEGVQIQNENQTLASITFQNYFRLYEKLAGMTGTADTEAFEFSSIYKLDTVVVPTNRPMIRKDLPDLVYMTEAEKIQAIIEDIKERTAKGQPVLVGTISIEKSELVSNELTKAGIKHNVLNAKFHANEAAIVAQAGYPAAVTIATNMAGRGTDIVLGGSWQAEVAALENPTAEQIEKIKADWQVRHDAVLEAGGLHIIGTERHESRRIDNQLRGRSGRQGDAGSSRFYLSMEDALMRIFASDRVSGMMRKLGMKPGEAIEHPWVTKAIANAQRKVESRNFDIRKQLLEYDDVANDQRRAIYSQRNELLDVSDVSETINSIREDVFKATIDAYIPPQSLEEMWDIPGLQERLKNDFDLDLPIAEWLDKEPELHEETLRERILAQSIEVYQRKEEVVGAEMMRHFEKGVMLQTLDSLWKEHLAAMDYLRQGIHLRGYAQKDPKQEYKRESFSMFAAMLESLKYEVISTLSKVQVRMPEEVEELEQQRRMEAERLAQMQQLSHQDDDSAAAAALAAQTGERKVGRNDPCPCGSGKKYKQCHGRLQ

[2] = molecular target: T1, Ubiquitin-activating enzyme e1, putative (Leishmania donovani (strain BPK282A1)) (UniProt E9BSI1); assay: Leishmania donovani Ubiquitin Activating Enzyme (LdE1); assay type: functional; settings: 30 µM
T1 sequence (whole entry): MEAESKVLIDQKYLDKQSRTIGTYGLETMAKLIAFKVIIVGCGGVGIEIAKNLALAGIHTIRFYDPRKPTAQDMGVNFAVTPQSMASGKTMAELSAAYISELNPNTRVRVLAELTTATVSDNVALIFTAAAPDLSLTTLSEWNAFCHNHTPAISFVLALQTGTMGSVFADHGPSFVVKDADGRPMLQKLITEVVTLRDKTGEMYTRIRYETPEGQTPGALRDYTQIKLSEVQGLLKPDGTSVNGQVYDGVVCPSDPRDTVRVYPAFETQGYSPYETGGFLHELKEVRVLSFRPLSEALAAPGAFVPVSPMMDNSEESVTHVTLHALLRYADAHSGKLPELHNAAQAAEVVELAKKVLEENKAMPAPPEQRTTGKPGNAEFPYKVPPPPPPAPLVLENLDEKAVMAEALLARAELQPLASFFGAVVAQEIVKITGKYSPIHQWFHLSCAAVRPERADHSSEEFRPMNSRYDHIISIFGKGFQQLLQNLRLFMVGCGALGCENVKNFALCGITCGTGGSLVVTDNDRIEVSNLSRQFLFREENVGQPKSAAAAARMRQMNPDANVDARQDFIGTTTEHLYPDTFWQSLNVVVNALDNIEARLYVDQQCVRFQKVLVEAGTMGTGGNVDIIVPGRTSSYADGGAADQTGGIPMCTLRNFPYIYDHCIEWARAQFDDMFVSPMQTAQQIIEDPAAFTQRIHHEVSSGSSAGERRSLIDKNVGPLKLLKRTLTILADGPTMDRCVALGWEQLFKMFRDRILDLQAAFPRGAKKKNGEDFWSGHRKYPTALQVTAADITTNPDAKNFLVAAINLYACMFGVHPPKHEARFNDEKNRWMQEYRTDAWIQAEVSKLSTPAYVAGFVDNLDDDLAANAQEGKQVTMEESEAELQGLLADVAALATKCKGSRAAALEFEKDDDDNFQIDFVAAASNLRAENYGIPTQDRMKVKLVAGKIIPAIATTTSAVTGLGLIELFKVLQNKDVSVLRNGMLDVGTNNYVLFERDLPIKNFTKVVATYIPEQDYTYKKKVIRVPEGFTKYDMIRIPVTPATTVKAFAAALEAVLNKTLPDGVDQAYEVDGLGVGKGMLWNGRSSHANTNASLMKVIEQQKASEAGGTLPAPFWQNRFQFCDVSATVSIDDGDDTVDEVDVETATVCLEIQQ

[3] = molecular target: AMP-activated protein kinase, AMPK (Homo sapiens) (UniProt P54646+O43741+P54619+Q9UGJ0+Q9Y478+Q13131+Q9UGI9); assay: AMP-dependent Kinase enzyme assay. An in vitro enzyme assay that detects ADP turnover that is directly proportional to AMPK activity. This uses naive AMPK that is activated during the assay with MK-8722; assay type: functional; settings: 30 µM
[4] = molecular target: Sialic acid-binding Ig-like lectin 9 (Homo sapiens) (UniProt Q9Y336); assay: Hs-Siglec9 ALPHAscreen SOP 20170721; settings: 10 µM
Sialic acid-binding Ig-like lectin 9 (Homo sapiens), sequence (Q9Y336 whole entry): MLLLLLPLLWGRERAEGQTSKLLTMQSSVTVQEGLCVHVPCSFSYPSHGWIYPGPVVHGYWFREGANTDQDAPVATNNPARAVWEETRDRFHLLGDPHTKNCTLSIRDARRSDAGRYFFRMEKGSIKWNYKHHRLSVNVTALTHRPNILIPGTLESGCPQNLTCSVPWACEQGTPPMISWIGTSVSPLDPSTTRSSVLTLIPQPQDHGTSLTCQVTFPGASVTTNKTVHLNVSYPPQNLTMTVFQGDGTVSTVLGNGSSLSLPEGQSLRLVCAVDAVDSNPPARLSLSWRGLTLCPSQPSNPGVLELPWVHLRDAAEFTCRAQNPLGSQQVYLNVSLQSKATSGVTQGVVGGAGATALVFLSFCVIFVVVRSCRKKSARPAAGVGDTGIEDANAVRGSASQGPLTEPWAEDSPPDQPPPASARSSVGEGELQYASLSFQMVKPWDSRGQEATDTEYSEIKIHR

[5] = tested on: Trypanosoma cruzi; assay: Trypanosoma cruzi phosphomannomutase and mannose-1-phosphate guanylyltransferase assay; assay type: functional; settings: 10 µM
[6] = molecular target: T2, Arginase-2, mitochondrial (Homo sapiens) (UniProt P78540); assay: in vitro enzyme assay to detect the production of urea directly proportional to the activity of Arginase II; assay type: functional; settings: 33.3 µM; also: in the data most compounds retested in dose-response had high values
T2 sequence (whole entry): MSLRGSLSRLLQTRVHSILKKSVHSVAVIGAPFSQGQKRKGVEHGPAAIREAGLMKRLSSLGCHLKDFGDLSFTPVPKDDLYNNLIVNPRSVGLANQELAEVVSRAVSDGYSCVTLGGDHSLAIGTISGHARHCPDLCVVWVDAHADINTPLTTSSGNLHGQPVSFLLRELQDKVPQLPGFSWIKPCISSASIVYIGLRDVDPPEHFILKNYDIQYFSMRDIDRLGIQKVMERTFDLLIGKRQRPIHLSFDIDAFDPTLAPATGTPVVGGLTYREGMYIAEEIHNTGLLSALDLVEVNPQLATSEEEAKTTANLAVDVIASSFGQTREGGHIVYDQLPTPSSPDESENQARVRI

[7] = molecular target: T3, Proteasome subunit beta (Trypanosoma cruzi) (UniProt O96673); assay: Trypanosoma cruzi proteasome chymotrypsin-like activity (TcProtChymo) assay.; also: in the data most compounds retested in dose-response had high values; assay type: functional; settings: 9.37 µM
T3 sequence (whole entry): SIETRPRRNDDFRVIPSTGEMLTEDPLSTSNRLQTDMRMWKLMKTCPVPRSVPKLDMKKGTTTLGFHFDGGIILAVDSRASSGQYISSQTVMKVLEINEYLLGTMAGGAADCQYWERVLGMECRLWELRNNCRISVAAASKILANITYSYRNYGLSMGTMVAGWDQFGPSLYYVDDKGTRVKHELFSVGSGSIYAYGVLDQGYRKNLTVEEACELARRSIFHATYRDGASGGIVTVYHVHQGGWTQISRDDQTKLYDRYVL

[8] = species: Homo sapiens; assay: To identify inhibition of the IFN signalling (Jak-Stat) pathway via expression of an eGFP reporter gene under the control of an IFN-stimulated response element (ISRE) containing MxA promoter.; assay type: functional; settings: 30 µM
[9] = molecular target: T4, Tyrosyl-tRNA synthetase, putative (Trypanosoma cruzi (strain CL Brener)) (UniProt Q4DSP6); assay: Trypanosoma cruzi tyrosyl tRNA synthetase (TcYRS) _High Tyrosine SOP; assay type: functional; settings: 30 µM; also: in the data most compounds retested in dose-response had high values
T4 sequence (whole entry): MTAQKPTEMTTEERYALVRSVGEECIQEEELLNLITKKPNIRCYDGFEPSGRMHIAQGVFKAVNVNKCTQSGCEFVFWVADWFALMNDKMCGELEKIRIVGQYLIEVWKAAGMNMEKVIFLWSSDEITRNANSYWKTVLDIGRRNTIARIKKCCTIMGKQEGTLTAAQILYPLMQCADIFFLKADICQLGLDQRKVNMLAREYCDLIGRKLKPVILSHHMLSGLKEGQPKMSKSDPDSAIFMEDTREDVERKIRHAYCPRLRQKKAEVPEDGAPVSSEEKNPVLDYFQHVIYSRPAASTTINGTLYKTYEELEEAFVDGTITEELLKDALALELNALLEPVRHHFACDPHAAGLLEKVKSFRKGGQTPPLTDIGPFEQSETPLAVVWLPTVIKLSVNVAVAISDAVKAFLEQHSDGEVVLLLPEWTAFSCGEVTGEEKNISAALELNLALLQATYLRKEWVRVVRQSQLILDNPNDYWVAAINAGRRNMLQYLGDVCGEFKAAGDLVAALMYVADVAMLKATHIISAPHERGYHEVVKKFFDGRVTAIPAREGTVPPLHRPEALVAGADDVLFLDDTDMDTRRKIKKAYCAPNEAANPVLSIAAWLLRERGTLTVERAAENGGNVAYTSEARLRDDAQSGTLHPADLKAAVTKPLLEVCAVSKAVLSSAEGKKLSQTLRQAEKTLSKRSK

[10] = molecular target: T4, Tyrosyl-tRNA synthetase, putative (Trypanosoma cruzi (strain CL Brener)); assay: Trypanosoma cruzi tyrosyl tRNA synthetase (TcYRS) SOP; assay type: functional; settings: 30 µM
[11] = molecular target: Chromo domain-containing protein 1 (Saccharomyces cerevisiae (strain ATCC 204508 / S288c) (Baker's yeast)) (UniProt P32657); assay: ScCHD-1 Enzyme Inhibition Assay; assay type: functional; settings: 30 µM; also: in the data most compounds retested in dose-response had high values
Chromo domain-containing protein 1 (Saccharomyces cerevisiae (strain ATCC 204508 / S288c) (Baker's yeast)), sequence (P32657 whole entry, the tested form may be a part): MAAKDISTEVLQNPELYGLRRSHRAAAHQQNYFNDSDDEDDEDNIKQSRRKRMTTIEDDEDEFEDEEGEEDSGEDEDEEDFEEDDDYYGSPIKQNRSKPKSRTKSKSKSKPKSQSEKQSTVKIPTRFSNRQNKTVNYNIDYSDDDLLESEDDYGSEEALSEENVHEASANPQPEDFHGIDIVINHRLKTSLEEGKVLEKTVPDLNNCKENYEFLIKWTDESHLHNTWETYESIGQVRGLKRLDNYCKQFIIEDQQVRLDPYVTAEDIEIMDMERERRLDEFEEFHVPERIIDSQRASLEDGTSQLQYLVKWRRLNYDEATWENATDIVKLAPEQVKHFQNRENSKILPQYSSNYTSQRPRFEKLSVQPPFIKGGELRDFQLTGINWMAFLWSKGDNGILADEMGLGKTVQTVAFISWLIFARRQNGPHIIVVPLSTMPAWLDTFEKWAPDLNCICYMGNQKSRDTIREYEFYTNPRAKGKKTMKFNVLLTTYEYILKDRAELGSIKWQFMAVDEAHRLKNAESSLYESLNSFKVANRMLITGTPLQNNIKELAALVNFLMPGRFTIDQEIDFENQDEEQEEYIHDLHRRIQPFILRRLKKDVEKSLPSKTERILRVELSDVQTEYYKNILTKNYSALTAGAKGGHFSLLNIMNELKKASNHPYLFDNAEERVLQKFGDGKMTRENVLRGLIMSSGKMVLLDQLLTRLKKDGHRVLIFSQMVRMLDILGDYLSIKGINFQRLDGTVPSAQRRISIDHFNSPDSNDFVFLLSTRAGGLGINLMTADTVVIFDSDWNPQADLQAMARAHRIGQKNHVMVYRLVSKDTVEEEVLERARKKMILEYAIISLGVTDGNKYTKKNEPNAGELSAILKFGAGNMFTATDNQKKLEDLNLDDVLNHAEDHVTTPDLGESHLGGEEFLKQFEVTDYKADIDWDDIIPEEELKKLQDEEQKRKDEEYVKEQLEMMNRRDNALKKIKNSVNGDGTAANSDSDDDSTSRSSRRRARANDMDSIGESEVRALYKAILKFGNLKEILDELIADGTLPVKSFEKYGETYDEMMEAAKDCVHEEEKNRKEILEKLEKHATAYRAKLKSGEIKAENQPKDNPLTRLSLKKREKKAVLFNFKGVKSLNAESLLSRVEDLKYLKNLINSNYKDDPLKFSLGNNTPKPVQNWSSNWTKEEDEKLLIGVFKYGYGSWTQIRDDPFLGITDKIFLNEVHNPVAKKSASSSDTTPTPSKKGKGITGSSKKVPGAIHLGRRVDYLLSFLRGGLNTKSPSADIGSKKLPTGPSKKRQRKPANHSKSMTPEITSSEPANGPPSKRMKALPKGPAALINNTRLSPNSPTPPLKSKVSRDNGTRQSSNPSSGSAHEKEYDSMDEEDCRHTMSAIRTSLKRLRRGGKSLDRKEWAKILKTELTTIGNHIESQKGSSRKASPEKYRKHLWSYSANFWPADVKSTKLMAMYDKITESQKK

| SMILES | Percent Effect [1] [%] | Percent Effect [2] [%] | Percent Effect [3] [%] | Percent Effect [4] [%] | Percent Effect [5] [%] | Percent Effect [6] [%] | Percent Effect [7] [%] | Percent Effect [8] [%] | Percent Effect [9] [%] | Percent Effect [10] [%] | Percent Effect [11] [%] |
| --- | --- | --- | --- | --- | --- | --- | --- | --- | --- | --- | --- |
| O=C(c1cnc(COc2ccccc2)nc1O)N1CCOCC1 | -3.01 | 4.17 | -4.14 | -9.54 | -1.07 | -0.442 | 8.77 | 16.1 | 2.1 | 2.56 | -1.09 |
| CC(NC(=O)CCCOc1ccccc1)c1nnc2n1CCCCC2 (stereo not given) | -4.14 | 13.5 | -5.88 | -2.77 | 0.0943 | -5.21 | 11.3 | 16.3 | 5.42 | 13.6 | -4.16 |
| Cc1cnn(CC2CCCN2C(=O)c2cccc(CC#N)c2)c1 (stereo not given) | -3.75 | 2.53 | 0.139 | -0.305 | 8.03 | 0 | -0.0819 | -5.56 | 0.493 | 1.27 | -2.19 |
| O=C(Nc1cnccn1)[C@@H]1COC[C@H]2CN(C3CCCC3)C[C@H]21 | -8.34 | 13.5 | -5.42 | 16.7 | 3.91 | 3.33 | 3.97 | -6.67 | 6.93 | 11 | -4.69 |
| CC(NC(=O)CSCC#N)c1ccccc1 (stereo not given) | -1.5 | 28.9 | -6.37 | -7.6 | 5.51 | 0 | 15 | 5.31 | 7.39 | 23.5 | -11.2 |
